ALR inh – inhibitors of human sulfhydryl oxidase ALR | P55789 | purified ALR, DTT oxidation, H2O2 HRP-luminol luminescence | inhibition, % (concentration not given with the values) | actives 3.8% (n = 290,000);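 active = mean replicate inhibition above about 79%, with every replicate also reaching it, limit read from the data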
Target sequence (P55789 whole entry, looked up): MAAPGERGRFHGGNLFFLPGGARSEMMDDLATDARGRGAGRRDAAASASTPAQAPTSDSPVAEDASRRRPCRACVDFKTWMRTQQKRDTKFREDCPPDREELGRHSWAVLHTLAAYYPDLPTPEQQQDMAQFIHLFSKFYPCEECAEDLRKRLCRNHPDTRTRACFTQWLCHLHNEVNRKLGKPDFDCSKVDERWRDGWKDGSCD
Efflux pump mplx – antifungal efflux pump inhibition, Nile Red retention. S. cerevisiae Candida pump triplex. inhibition, % at 10 µM. actives 0.44% (n = 330,000). AID 485275;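 active = plate passing quality check with inhibition over a set limit, or well fluorescence over plate mean plus 4 SD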;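 note: Nile Red retained in pooled yeast measured as flow cytometry median fluorescence; 0% = buffer negative control and 100% = Enniatin B positive control; higher means more Nile Red kept so more efflux inhibition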
PABP1 MLLE inh – inhibitors of microRNA-mediated deadenylation, human PABP1 MLLE binding. P11940. GST-MLLE / FITC-PAM2 fluorescence polarization. actives 0.36% (n = 360,000). inhibition, % at 20 µM; in the data active = inhibition above about 35%, passing the limit was not always enough;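 note: plate controls were DMSO wells with GST-MLLE for no effect and wells lacking GST-MLLE protein for full effect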
PABP FP inh – PABP-poly(A) binding inhibition. AID 2014. inhibition, % at 35 µM. PABP-poly(A) RNA binding, fluorescence polarization. actives 1% (n = 290,000);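 note: calls also rest on retests at 20 µM and on dose response follow-up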
SUMO HTRF inh – SUMOylation inhibition. inhibition, % at 35 µM. HTRF SUMOylation assay, SAE1/SAE2 + UBC9, in vitro. actives 0.36% (n = 290,000); in the data active = inhibition above about 50%, passing the limit was not always enough
Target sequence (P63279 whole entry, looked up): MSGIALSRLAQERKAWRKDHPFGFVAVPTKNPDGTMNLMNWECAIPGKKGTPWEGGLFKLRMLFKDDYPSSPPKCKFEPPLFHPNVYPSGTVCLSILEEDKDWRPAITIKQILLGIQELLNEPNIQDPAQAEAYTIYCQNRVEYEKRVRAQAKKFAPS
eIF4H FP inh – inhibitors of RNA binding by human eIF4H; eIF4H fluorescence polarization binding assay; Q15056; inhibition, % at 35 µM; actives 0.94% (n = 290,000);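 note: calls also rest on retests at 20 µM and on dose response follow-up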
Numbers without * were called inactive; nt = no result given; + = active, no number. Compounds with a hit are over-represented: about 4.7% of the library has one in this group of screens. Unless noted, the rule behind the calls is not given here.

SMILES	ALR inh	Efflux pump mplx	PABP1 MLLE inh	PABP FP inh	SUMO HTRF inh	eIF4H FP inh
COc1ccc(Br)cc1C1Nc2cccc3cccc(c23)N1	1	0	20	61*	22	102*
CC1(C)Oc2ccc3ccc(=O)oc3c2C(N2CCCCC2)C1O (stereo unspecified)	-14	0	-17	64	6	42*
COc1cc(C#CC#CCN2CCCCC2)ccc1O	99*	0	-1	1	17	1
N#C/C(=N\Nc1ccccc1)C(N)=S	92*	0	37	5	-1	-1
Cc1c(Br)c(O)c(Br)c(O)c1/C=N/n1c(-c2ccccc2)n[nH]c1=S	98*	0	13	53	16	9
COc1ccc(CN2CN(c3ccc(Cl)cc3)C(=O)N(n3cnnc3)C2)cc1	3	0	-2	-7	27	4
Cc1ccc(S(=O)(=O)Nc2ccc3c4c(cccc24)CC3)c(C)c1	nt	0	16	nt	nt	nt
C/C(=N\NC(=O)c1ccccc1O)c1cccc(NC(=O)c2ccccc2)c1	-6	0	9	15	13	5
Cc1ccc(/C=C2\SC(=S)N(CCC(=O)NNC(=O)c3ccc(O)cc3)C2=O)cc1	1	0	3	-12	19	-13
CCCCCNC(=O)c1[nH]c(C(F)(F)F)nc1-c1ccccc1	nt	nt	10	nt	nt	nt
C/C(=N\NC(=S)Nc1cccc(C)c1)c1ccccc1	-1	0	40*	3	-31	4
CC(=O)N(CCc1ccccc1)Cc1cc2ccc(C)c(C)c2[nH]c1=O	-7	1	7	10	1	0
CCCCOC(=O)c1ccccc1N1C(=O)C2C3CCC(C3)C2C1=O (stereo unspecified)	-18	0	-4	6	-2	-5
CCC(Sc1nc(C)cc(=O)[nH]1)C(=O)Nc1nc(-c2ccccc2)cs1 (stereo unspecified)	48	0	18	3	6	11
Cc1cc(C)nc(SCNC(=O)c2ccc(Cl)cc2)n1	26	0	44*	-6	-9	0
Cc1ccc2nc(C)cc(N/N=C/c3cccnc3)c2c1	99*	1	8	-2	2	-12
CCOc1ccc(C(=O)CCC(=O)N2CCN(S(=O)(=O)c3cccc(F)c3)CC2)cc1	-4	0	8	nt	nt	nt
Cc1ccc(C)c(Nc2nc(-c3ccncc3)nc3ccccc23)c1	2	0	6	-9	14	-6
COc1cc(OC)cc(C(=O)Nc2ccccc2C(=O)NC2CC2)c1	-1	0	-17	nt	nt	nt
CN(C)C(=S)Nc1ccc(N2CCOCC2)cc1	99*	0	-63	-5	24	7
Cc1nc(NC(=O)CSc2nc(N)cc(N)n2)sc1C	94*	0	-7	2	-2	-1
CCCCN1C(=O)C2Cc3c([nH]c4ccccc34)CN2C1=S (stereo unspecified)	89*	0	15	-1	-3	20
O=C(CCc1nc2ccccc2c(=O)[nH]1)NCc1ccco1	0	0	2	-2	26	2
CCOC(=O)C1CCCN(c2c(NCCCN(CC)c3cccc(C)c3)c(=O)c2=O)C1 (stereo unspecified)	98*	0	5	7	-25	-10
c1ccc(CSc2nc3ccccc3[nH]2)cc1	-6	0	-12	17	8	8
SMILES	ALR inh	Efflux pump mplx	PABP1 MLLE inh	PABP FP inh	SUMO HTRF inh	eIF4H FP inh
O=C(CNCC1CCCCC1)Nc1ccc(N2CCCCC2)cc1	98*	0	nt	-13	7	-12
O=C1NN(c2cccc(Br)c2)C(=O)/C1=C\c1ccc(O)cc1	98*	0	-4	5	-10	0
Cc1ccc(S(=O)(=O)Nc2nc(C)c(C(=O)NN)s2)cc1	-6	0	-11	1	21	1
CCOC(=O)c1ccc(N2C(=O)C3C(/C=C/c4ccccc4)OC4(C(=O)c5ccccc5C4=O)C3C2=O)cc1 (stereo unspecified)	-15	0	0	+	-7	57
CC1(C2CC2)NC(=O)N(CC(=O)NCC(=O)Nc2ccc(F)c(F)c2F)C1=O (stereo unspecified)	2	0	-10	nt	nt	nt
Cn1cnc2cc(NCc3ccccc3O)ccc21	87*	0	8	3	6	-11
